Source: PMC12136788
Positions count from the first letter of the chain named. In all, about 24,000 sequences were measured (“enrichment r”: median about 0.99, highest 2% from about 3.7 on). This excerpt belongs to a sample that is enriched for the highest values.

T1: UNK ZnF1-3 (human, UniProt Q9C0B0 31-174)
T1 sequence: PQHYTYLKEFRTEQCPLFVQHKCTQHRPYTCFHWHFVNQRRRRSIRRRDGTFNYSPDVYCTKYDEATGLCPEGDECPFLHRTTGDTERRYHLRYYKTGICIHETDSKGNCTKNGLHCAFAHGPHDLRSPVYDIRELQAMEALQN

B1: 44559432_44560298_1111_3pUTR_ENSMUSG00000032096_ENSMUST00000034607|mouse|control|control (ssRNA)
RNA: GGGAGUUCUACAGUCCGACGAUCACAUUUGGAUGCGUCUGUAGCUGCACCCCUUUCUUAUCUUCAUUUUCUACAUGAAGACGAAUCCGGCCAAAUUUGUCAUCUGAGAUCCUAAGCAUGAUCAUGCCAUGCAACUCCAUAUUCCAACAGAGGAUUGAGCAUCA
B2: chr15:55677894:55677895:-_ENSG00000260916_ENST00000569205|hu_mus|motif|central (ssRNA)
RNA: GGGAGUUCUACAGUCCGACGAUCGGAACAUUCUAGAGUCAGUCCACAGUUGUCACUGGCUGUGGCAGAAUUCACGAUCUCGGUAUCAGAACCCUCAUGAUUGAUGACAGUCCAGCCACAAGAUGAGUCGCUGUCGCUGGAACUCAACAGAGGAUUGAGCAUCA
B3: chr5:133537698:133537699:-_ENSG00000113575_ENST00000481195|hu_mus|FALSE|FALSE (ssRNA)
RNA: GGGAGUUCUACAGUCCGACGAUCGCUCUCGUGAUUCCCUCGGAGUAUGGUGAUGCGCUCUCGGUAACGAACCUUAAGAGCUACAAGCAGUGUAACUGUUUCAACAGAGUAAUAUCCUCUGUCCACAUAGUCUCCCAUAAACAGCAACAGAGGAUUGAGCAUCA
B4: chr7:129114946:129114947:-_ENSMUSG00000034951_ENSMUST00000057576|mus_hu|motif|central (ssRNA)
RNA: GGGAGUUCUACAGUCCGACGAUCAUCAACAAGCAUCAUUAAGCUGUUCUGCAUACCUGUUAGCUUGGCAGAAAUCACAGCGGUGUCCUGAGUCUUAAAUGUCUCCUCAAUAUCGGCGCUCAACGUGCUCCACUUAUCUGCUUCCAACAGAGGAUUGAGCAUCA
B5: chr2:179515052:179515053:+_ENSMUSG00000000305_ENSMUST00000000314|mus_hu|mus_mus_mus_hu_False|28_108 (ssRNA)
RNA: GGGAGUUCUACAGUCCGACGAUCGCUUUCCCGCGCAGUCACCGUGAACGCCACCUGCUCGGAGGGGACCUGCAGCUCCCGGGUGGCGAAGACUGUCCCAUCUGCCCCGACUUUGAAGUCCAUGCUGUUGGUCUCAUAUUGUGUCAACAGAGGAUUGAGCAUCA
B6: chr22:38881817:38881818:-_ENSG00000100201_ENST00000396821|hu_mus|motif|central (ssRNA)
RNA: GGGAGUUCUACAGUCCGACGAUCUAAUUAUAGACUGGAUCUUUUGGGUGGGCAGAAGAAACCUGGCAGUGAAAUUUUAACGGUCUGCAUUAAAAAAAGAUAAACCGUAAUGGUUGAGAAAAGAAAAAAUAAAAAUGAAAAGGUCAACAGAGGAUUGAGCAUCA
B7: chr1:109605286:109605287:-_ENSG00000197780_ENST00000461096|hu_mus|hu_hu_hu_mus_True|58_108 (ssRNA)
RNA: GGGAGUUCUACAGUCCGACGAUCAAGAACAAUAACAACAUUCAGUAACCUCUUUAAAUGCAAUUAUCCUUAUUAUAAACUAAGGGCAAUAAUAAUUUAAUACCGUAAGUGAACUACACACAAAGCCUGAACCGCGAAAAUGGUCAACAGAGGAUUGAGCAUCA
B8: 110384571_110384691_763_CDS_ENSG00000138802_ENST00000265175|human|control|control (ssRNA)
RNA: GGGAGUUCUACAGUCCGACGAUCUCCUGAAAGACUUUGCUGCUGGUGGUGCUGUUGUGAUGGUAGAGGUGGAAGUGGCGAUGGAUGGCUGAUAGCUGUAUUUUGACCAGAGAAUGAAUUAUCUUUAACUGGCCUAACAGUCGGCAACAGAGGAUUGAGCAUCA
B9: chr22:38881817:38881818:-_ENSG00000100201_ENST00000396821|hu_mus|FALSE|FALSE (ssRNA)
RNA: B6 RNA with G81U, G82A
B10: 65775431_65775551_264_CDS_ENSG00000116675_ENST00000371069|human|control|control (ssRNA)
RNA: GGGAGUUCUACAGUCCGACGAUCCACUCUCUGCUUGCCGCCAACCCCGCCGCUUCCCGCACUUAAGUCCCCGUUACUGUCCACCAGCUGCAAAGAUUCAUAACCAUCGUUGCUGGUCUUUUUCCGGUAGCUCCCGAGGAGGCUCAACAGAGGAUUGAGCAUCA
B11: chr4:42581876:42581877:-_ENSG00000124406_ENST00000264449|hu_hu|FALSE|FALSE (ssRNA)
RNA: GGGAGUUCUACAGUCCGACGAUCGCCACCAUAGUUUAGAUUGAGAUACCAGUCUUUUCCAGAAUGCCUUCGAUUCCAAAUGGCUGAGCCCACAGAACAGACAAGAGACAUGGCAAUUAAGAUACAAAAUAAAAUCAAAAUUUGCAACAGAGGAUUGAGCAUCA
B12: chr21:34924512:34924513:+_ENSG00000159140_ENST00000381679|hu_mus|motif|central (ssRNA)
RNA: GGGAGUUCUACAGUCCGACGAUCAGAUGACAUCAUGGAACGUUCUGCAGCAUAGGACAUCAUCAUAGAACGUCUAGAUGCGGACAUCAAGGGUCUAGGUGCUAACCUGUAUGGCCUAGGUGCUAUCCUAUAGGACCUGGGUGCCAACAGAGGAUUGAGCAUCA
B13: 122452171_122453414_3711_CDS_ENSMUSG00000034602_ENSMUST00000073792|mouse|control|control (ssRNA)
RNA: GGGAGUUCUACAGUCCGACGAUCUCGGUCCAGUAGAUGAAAGAGUACCUUCCAAAUAACGGUGUGCCAGGUGGAGUGCUGCAGCAGGGUCCCGUGCGCUCCGAUCGUGGAGAACAGGGUCUGCCCUGCGCUCUUCCUCACGGCCAACAGAGGAUUGAGCAUCA
B14: chr17:56552419:56552420:-_ENSMUSG00000013236_ENSMUST00000086828|mus_mus|mus_mus_mus_hu_False|48_58 (ssRNA)
RNA: GGGAGUUCUACAGUCCGACGAUCAAAAAAUACACUAUUUAAAAAAAAUGAAAUGUCACGGGAUACAGUUACACUGACACUAUUAAAAAAAAAUAAGAUUCUGGUCCCAGCCCAGUGUCCCCAGGCUGCAGAGCGGGGAGGAGCCAACAGAGGAUUGAGCAUCA
B15: chr17:56552419:56552420:-_ENSMUSG00000013236_ENSMUST00000086828|mus_mus|mus_mus_mus_hu_False|48_48 (ssRNA)
RNA: B14 RNA with C77G, C79G, A81U
B16: chr17:56552419:56552420:-_ENSMUSG00000013236_ENSMUST00000086828|mus_mus|mus_mus_mus_hu_False|1_48 (ssRNA)
RNA: B14 RNA with C77G, C79G, A81U, A138C, G139A, C143G
B17: chr17:56552419:56552420:-_ENSMUSG00000013236_ENSMUST00000086828|mus_mus|mus_mus_mus_hu_False|48_98 (ssRNA)
RNA: B14 RNA with U38A, U39A, C77G, C79G, A81U

These binders were tested against T1, UNK ZnF1-3 (assay: nsRBNS (natural sequence RNA bind-n-seq); RBNS binding buffer (assumed for nsRBNS): 25 mM Tris pH 7.5, 150 mM KCl, 3 mM MgCl2, 0.01% Triton X-100, 500 ug/ml BSA, 20 U/ml SUPERase-In, 4 C; UNK is unkempt and MSI1 is Musashi-1; names of the RNAs are library labels; protein concentration not given here; high values mean tight binding).

Row | Binder | binding signal [enrichment R]
1 | B1 | 0.578
2 | B2 | 0.495
3 | B3 | 0.691
4 | B4 | 0.781
5 | B5 | 0.727
6 | B6 | 8.6
7 | B7 | 1.22
8 | B8 | 1.16
9 | B9 | 6.63
10 | B10 | 0.845
11 | B11 | 3.52
12 | B12 | 0.683
13 | B13 | 0.594
14 | B14 | 8.56
15 | B15 | 7.18
16 | B16 | 3.79
17 | B17 | 11.1
